This is a sample that favours compounds with a hit; in the whole collection about 3.3% have one here.
Cl transport mod: KCC2 cotransporter modulators, thallium flux, primary screen, cell-based, HEK293 KCC2, FluoZin-2 fluorescence, MLSMR | KCC2 cells, thallium flux FluoZin-2 fluorescence | B-score of Tl+ flux slope (higher = more flux/activation; lower = inhibition) at 10 µM | 190,000 tested, 2.2% active | AID 1456, 2008;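 active means thallium flux slope and its plate-corrected score both differing from the plate sample mean at a set confidence after two filtering rounds, in either direction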;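 further: slope of fluorescence scaled to starting intensity during 10 to 20 s after thallium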
Efflux pump mplx: inhibitors of Candida efflux pumps in yeast, primary screen, S. cerevisiae, Nile Red, multiplex. S. cerevisiae Candida pump triplex. 330,000 tested, 0.44% active. inhibition, % at 10 µM;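 active means plate passing quality check with inhibition over a set limit, or well fluorescence over plate mean plus 4 SD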;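 further: Nile Red retained in pooled yeast measured as flow cytometry median fluorescence; 0% = buffer negative control and 100% = Enniatin B positive control; higher means more Nile Red kept so more efflux inhibition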
PHOSPHO1 inh: PubChem AID 1565 | inhibition, % at 13.3 µM | recombinant PHOSPHO1, absorbance phosphatase assay | 290,000 tested, 1.1% active | Phosphoethanolamine/phosphocholine phosphatase (Homo sapiens), Q8TCT1; in the data active means inhibition above about 60%
Calb FLC: C. albicans growth inhibition with fluconazole, primary screen, CaCi-2 strain, Alamar Blue fluorescence; AID 1979, 2009; C. albicans CaCi-2 (fluconazole-resistant clinical isolate) + fluconazole, 48 h; growth inhibition, % (concentration not given with the values); 300,000 tested, 0.57% active;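 active means growth inhibition above about 58% in most replicates, limit read from the data, passing the limit was not always enough; inconclusive means exactly half the replicates above a set limit; inactive means most replicates below a set limit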;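 further: all wells also contain fluconazole at 8 µg/ml as a sub-toxic cotreatment; 0% = median of DMSO wells and 100% = median of geldanamycin control wells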
Cardio protect: cardioprotection against H2O2-induced cell death, primary screen, uHTS, H9c2 cells, ATPLite luminescence. AID 588492, 2011. H9c2 cardiomyocytes, H2O2 injury protection, 2 h. 360,000 tested, 0.63% active. protection from H2O2 cell death, % at 20 µM;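 active means compounds giving at least 50% protection of heart cells from peroxide-induced death in the single-dose screen, raw or plate-pattern-corrected value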;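 further: 0% = DMSO wells with peroxide and 100% = DMSO wells without peroxide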
KCC2 sec1: KCC2 modulators in sodium-free buffer, confirmation, cell-based, HEK293 KCC2, thallium flux, secondary assay; 3,700 tested, 15% active; shares compounds with Cl transport mod; FluoZin2 fluorescence; active compounds read high; normalised thallium flux (F/F0 slope) at 10 µM; AID 1713, 2009;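 active means thallium flux slope above the same plate's solvent-only control mean plus 3 SD; inconclusive means the two replicate wells disagree; inactive means no significant difference from solvent-only control wells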
KCC2 bumet counter: thallium flux persisting under bumetanide in KCC2 cells, confirmation, counter-screen for KCC2 modulator project, cell-based, HEK293 KCC2, FluoZin2, secondary assay 3; shares compounds with Cl transport mod; HEK293-KCC2 + bumetanide/ouabain; active compounds read high; normalized thallium flux at 10 µM; 3,700 tested, 49% active; AID 1714, 2009;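 active means thallium entry rate above the same plate's blocked-transporter control wells by more than 3 SD; inconclusive means the two repeat wells disagree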;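 further: raw slope of fluorescence over initial fluorescence between 10 and 20 s after thallium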
KCC2 sec2: KCC2 modulators without ouabain present, confirmation, cell-based, HEK293 KCC2, thallium flux, FluoZin2, secondary assay 2. shares compounds with Cl transport mod. thallium flux FluoZin2 fluorescence; actives lie on both sides; F/F0 rise rate, 10–20 s post-thallium. normalized thallium flux at 10 µM. 3,700 tested, 23% active. AID 1715, 2009;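 active means thallium flux slope more than 3 SD above or below the plate's solvent-only control mean, mostly below; inconclusive means the two repeat wells disagreed; inactive means no significant shift from solvent-only controls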;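 further: raw slope with 0.1% DMSO as baseline and bumetanide as block control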
HEK counter1: thallium flux modulation in parental HEK cells, confirmation, counter-screen for KCC2 modulator project, cell-based, counterscreen 1 | shares compounds with Cl transport mod | HEK293 parental cells, thallium flux FluoZin2, ouabain; baseline-ratio fluorescence slope, 10–20 s after thallium | thallium flux rate (normalised fluorescence) at 10 µM | 3,700 tested, 46% active | AID 1716, 2009;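 active means thallium flux rate significantly above the same plate's solvent-only control wells, beyond their mean plus 3 SD; inconclusive means the two replicate wells gave conflicting results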
KCC2 retest ouab: KCC2 inhibitors and activators, ouabain retest, confirmation, HEK-KCC2 cells; shares compounds with Cl transport mod; AID 1717, 2009; HEK293-KCC2, thallium flux FluoZin2 fluorescence; bidirectional: low = inhibitor, high = activator; raw Tl+ flux slope (below DMSO = inhibition, above = activation) at 10 µM; 3,700 tested, 48% active;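 active means thallium flux slope beyond 3 SD from same-plate DMSO control mean in most replicates, usually higher, sometimes lower; inconclusive means repeat tests gave conflicting results; inactive means no significant difference from controls in most replicates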;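 further: slope of initial-normalized fluorescence between seconds 10 and 20 after thallium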
HEK293 Tl flux2: native HEK Tl+ uptake effects, second counter-screen – HEK cells, counterscreen 2, counter-screen for KCC2 modulator project, confirmation. HEK293 parental, thallium flux FluoZin-2 fluorescence slope. shares compounds with Cl transport mod. thallium flux slope at 10 µM. AID 1718, 2009. 3,700 tested, 33% active;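 active means thallium flux slope above the same plate's solvent-control mean plus 3 SD in both duplicate wells; inconclusive means duplicate wells that disagreed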;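 further: run without ouabain in cells lacking the KCC2 cotransporter; slope of fluorescence scaled to its starting value between 10 and 20 s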
The depositor's hits bear a star; ? = inconclusive; · = no result shown.

SMILES	Cl transport mod	Efflux pump mplx	PHOSPHO1 inh	Calb FLC	Cardio protect	KCC2 sec1	KCC2 bumet counter	KCC2 sec2	HEK counter1	KCC2 retest ouab	HEK293 Tl flux2
Cc1c(NC2=C(Cl)C(=O)N(c3ccccc3)C2=O)c(=O)n(-c2ccccc2)n1C	-4.35*	-0.2	18.9	-2.3	-10.7	?	0.00694	0.0348	0.00445	0.0207	0.0109
Cc1ccccc1C(=O)NC(=S)Nc1ccccc1[N+](=O)[O-]	14*	0.0	-30.0	-15.7	-12.1	0.00733	0.0129*	0.0284	0.0109*	0.0209	0.0115
COc1cc(NC(=S)NCc2ccco2)cc(OC)c1OC	0.152	-0.4	-3.9	-1.4	6.6	·	·	·	·	·	·
COc1ccc(S(=O)(=O)NCc2ccccn2)cc1NC(=O)c1ccccc1C	·	0.2	·	1.0	6.5	·	·	·	·	·	·
CCn1c(N2CCC(Cc3ccccc3)CC2)nc2c1c(=O)[nH]c(=O)n2C	-3.09*	0.4	18.1	22.9	2.5	0.00779	0.00461	0.0322	0.00606*	0.0159*	0.0107
CSc1nsc(N/N=C/c2ccc3c(c2)OCO3)c1C#N	8.22*	0.0	4.5	-2.1	-12.7	0.0095	0.00685	0.035	0.00428	0.0197	0.0116
O=C(c1ccc(COc2ccccc2Br)o1)N1CCCCCC1	·	0.2	-10.0	9.7	-10.2	0.00553	0.0033*	?	0.00626*	0.0161*	?
c1ccc2c(c1)ncn2Cc1nnc2sc(-c3ccncc3)nn12	0.191	-0.1	50.9	-2.7	-0.8	·	·	·	·	·	·
COC(=O)c1ccccc1NC(=S)NC(=O)c1ccccc1C	4.73*	0.1	37.0	?	-4.9	0.0103	0.0401*	0.0299	0.0135*	?	?
COc1ccc(CCNC(=O)CN(Cc2ccc(Cl)cc2)S(C)(=O)=O)cc1	·	0.0	·	0.0	-1.7	·	·	·	·	·	·
Cc1ccc(CN(c2ccc(C(=O)Nc3ccc4c(c3)OCO4)cc2)S(C)(=O)=O)cc1	4.67*	-0.2	34.0	6.5	-11.1	0.00757	?	0.028	0.00799	0.0188	0.0118
C=CCn1c(COc2ccccc2)nnc1SCC(=O)N/N=C/c1ccc(C)cc1	-1.64	-0.1	23.5	-2.7	-17.8	·	·	·	·	·	·
O=C(O)CSc1cccc[n+]1[O-]	0.201	-0.1	-2.3	-12.1	-0.3	·	·	·	·	·	·
Cc1cc(=O)[nH]c(SCC(=O)Nc2nc(-c3ccccc3)cs2)n1	-7.13*	0.0	18.5	1.5	0.1	0.00791	0.00626	0.0338	0.0038	0.0147*	0.0114
O=C(CSc1nnc(CNC(=O)c2c(F)cccc2F)o1)NCc1ccc2c(c1)OCO2	·	·	·	·	14.8	·	·	·	·	·	·
CCNC(=O)n1cc(-n2cncn2)c(-c2ccccc2)n1	0.172	0.1	42.1	12.3	12.8	·	·	·	·	·	·
CCCCn1c(N)c(N(CCOC)C(=O)COC(=O)CNC(=O)c2ccc(Cl)c(Cl)c2)c(=O)[nH]c1=O	·	·	·	·	5.3	·	·	·	·	·	·
CC(C)CN(C(=O)c1cccs1)C1CCS(=O)(=O)C1 (centres undefined)	·	·	·	-5.3	-1.6	·	·	·	·	·	·
CCCCSc1nnc(-c2cc(Br)ccc2N)c(=O)[nH]1	·	0.2	7.0	0.1	-6.9	·	·	·	·	·	·
O=c1oc2ccccc2c(Nc2cccc3ccccc23)c1[N+](=O)[O-]	-2.57*	-0.1	-54.1	-9.0	-18.4	0.00773	0.00581	0.0318	0.00338	0.0159*	0.0109
Cc1ccc(CNCCCSc2ncccn2)cc1	·	-0.1	·	-15.2	-0.3	·	·	·	·	·	·
COC(=O)C1=C(Nc2ccccc2NS(=O)(=O)c2ccc(C(F)(F)F)cc2Cl)CSC1	5.53*	-0.1	41.8	-5.5	0.1	0.00743	0.0114*	0.0295	0.0121*	?	0.012*
CC(=O)c1cccc(N(C(=O)Cn2nnc3ccccc32)C(C(=O)NC2CCCCC2)c2cn(C)nc2C)c1 (centres undefined)	·	0.1	10.1	?	-0.4	0.0115	?	0.033	0.00754	0.0214	?
Cc1ccccc1Nc1nc(=O)c2cc([N+](=O)[O-])ccc2s1	4.2*	0.0	-1.8	-2.9	-3.1	0.00575	0.02*	0.0359	0.0163*	0.0307*	0.0164*
COc1ccc(NC(=O)NCCCN2CCCCC2C)cc1 (centres undefined)	·	0.1	25.4	-7.9	0.9	0.00494	0.00499	0.029	0.00703	0.0186	0.0107
SMILES	Cl transport mod	Efflux pump mplx	PHOSPHO1 inh	Calb FLC	Cardio protect	KCC2 sec1	KCC2 bumet counter	KCC2 sec2	HEK counter1	KCC2 retest ouab	HEK293 Tl flux2
CCCCOC(=O)C1=C(C)NC2=C(C(=O)CCC2)C1c1cc(OC)ccc1OC (centres undefined)	7.52*	0.0	-9.3	40.8	0.7	0.00713	0.00561	0.0292	0.00654	0.0192	0.00915
CC(CC(=O)N(C)c1c(N)n(Cc2ccccc2)c(=O)[nH]c1=O)c1ccccc1 (centres undefined)	·	0.0	·	3.1	-2.1	·	·	·	·	·	·
COc1cc(/C=N/Nc2snc(SC)c2C#N)cc(OC)c1OC	-0.81	0.0	3.9	-1.4	-4.3	·	·	·	·	·	·
CN(C)S(=O)(=O)n1cc(/C=C(\NC(=O)c2ccccc2)C(=O)NCCN2CCOCC2)c2ccccc21	·	-0.1	15.4	-21.4	7.1	·	·	·	·	·	·
Cc1cc(C(=O)N2CCCC(CO)(Cc3ccc(F)cc3)C2)c(C)o1 (centres undefined)	·	0.0	37.0	-5.9	0.7	·	·	·	·	·	·
COc1ccc(S(=O)(=O)NC(=O)C2(C)CCN2C(=O)CC2CC2)cc1 (centres undefined)	·	·	·	·	-2.7	·	·	·	·	·	·
O=S1(=O)C=C(SCc2ccc(F)cc2)Nc2ccccc21	-4.34*	-0.1	24.6	-13.2	10.9	0.00783	0.00632	0.0278	0.00714	0.0269*	0.0105
